Screens: PubChem BioAssay, National Center for Advancing Translational Sciences (NCATS)
RXFP1 antag = RXFP1 (human) relaxin receptor antagonism. Q9HBX9. HEK293-RXFP1, relaxin-stimulated cAMP HTRF, 30 min; active compounds read low. activity change, negative = inhibition, % at 57.5 µM. hit rate 0.59% among 350,000;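 active means activity change of -60% or lower, but not beyond a set lower limit; inconclusive means change between -60% and -40%, or beyond the set limit; inactive means change above -40%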; further: on the % scale 0 is the no-effect control and ±100 the full control effect
Akt phos inh = blocks phosphorylation of Akt | activity change, % for hits at 50 µM | hit rate 0.32% among 360,000 | Neuro2A IGF-stimulated pAkt S473 HTRF, 20 min; active compounds read low; in the data active means activity change below about -80%; inconclusive means mostly about -51% to -80%; further: on the % scale 0 is the no-effect control and ±100 the full control effect
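Neuro2A cells in DMEM with 0.5% FBS, overnight at 37 deg C, given compound at single 50 µM final, then IGF (6 nM final) for 20 min at 37 deg C. Lysed; phospho-Akt Ser473 by HTRF after 24 h, 665/615 ratio.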
RXFP1 ag = RXFP1 (human) receptor agonism. Q9HBX9. AID 2676. hit rate 0.3% among 370,000. Potency, µM (highest dose often 57.5 µM), inactives show at the top dose activation, usual class: activators. HEK293T-RXFP1 cAMP TR-FRET, 30 min; response scale: percent of porcine relaxin response, buffer zero; active means well fitted activation curve with a large enough effect; inconclusive means small, poorly fitted or top-dose-only effect; further: potency means the concentration at half of the fitted maximal effect; on the % scale 0 is the no-effect control and ±100 the full control effect; nearly all actives have a fitted effect of over 60% in size
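HEK293 cells stably expressing RXFP1, treated 30 min at 37C with compounds plus PDE4 inhibitor Ro 20174; cAMP measured by HTRF TR-FRET. Normalized to buffer and 29 nM porcine relaxin; EC50 by Hill fit.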
gsp antagonist = gsp mutant antagonism | gsp-mutant cells, cAMP HTRF, 30 min | Potency, µM (top dose mostly 76.9 µM), inactives show at the top dose activity change, negative = inhibition, usual class: inhibitors | hit rate 0.4% among 340,000 | AID 624288; calls by dose curve; cell line not stated here;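 further: intracellular cAMP measured with PDE inhibitor Ro 20-1724 present during compound exposure; potency means the concentration at half of the fitted maximal effect; on the % scale 0 is the no-effect control and ±100 the full control effect; nearly all actives have a fitted effect of over 65% in size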
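Cells, 2000/well, grown 16–24 h in DMEM 10% FBS with 0.5 mg/ml G418, then compounds plus […] (300 uM addition stock), 30 min at 37C. cAMP read by HTRF (cAMP-d2 and anti-cAMP antibody-K in lysis buffer) after 30 min RT.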
gsp ag = agonists of gsp mutant (McCune-Albright syndrome). gsp mutant cells, cAMP HTRF, 30 min. Potency, µM (highest dose often 76.9 µM), for inactives: top-dose activation (cAMP increase), most hits filed as activators. hit rate 0.13% among 340,000; active means well fitted activation curve with a large enough effect; inconclusive means small, poorly fitted or top-dose-only effect, or another doubt; inactive means no such curve, though single readings can be large or run the other way; cell line not stated here;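 further: phosphodiesterase inhibitor Ro 20-1724 added with compounds to block cAMP breakdown; potency means the concentration at half of the fitted maximal effect; nearly all actives have a fitted effect of over 60% in size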
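Cells in DMEM/10% FBS with G418 were pretreated with compounds in DMSO plus […] (300 uM stock) for 30 min at 37C. cAMP was measured by HTRF (cAMP-d2 plus anti-cAMP antibody-K) after 30 min at room temperature.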
TSHR antagonist = human thyrotropin receptor antagonism. AID 504810. activity change, negative = inhibition, % at 11.5 µM. hit rate 0.2% among 330,000. TSHR-expressing cells, TSH-stimulated cAMP HTRF, 2 h; active compounds read low. P16473;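 active means activity change below a set negative limit, meaning inhibition stronger than a set level, cut at about -70% in these data; inconclusive means activity change between two set negative limits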; further: on the % scale 0 is the no-effect control and ±100 the full control effect
Target sequence (P16473 whole entry, looked up): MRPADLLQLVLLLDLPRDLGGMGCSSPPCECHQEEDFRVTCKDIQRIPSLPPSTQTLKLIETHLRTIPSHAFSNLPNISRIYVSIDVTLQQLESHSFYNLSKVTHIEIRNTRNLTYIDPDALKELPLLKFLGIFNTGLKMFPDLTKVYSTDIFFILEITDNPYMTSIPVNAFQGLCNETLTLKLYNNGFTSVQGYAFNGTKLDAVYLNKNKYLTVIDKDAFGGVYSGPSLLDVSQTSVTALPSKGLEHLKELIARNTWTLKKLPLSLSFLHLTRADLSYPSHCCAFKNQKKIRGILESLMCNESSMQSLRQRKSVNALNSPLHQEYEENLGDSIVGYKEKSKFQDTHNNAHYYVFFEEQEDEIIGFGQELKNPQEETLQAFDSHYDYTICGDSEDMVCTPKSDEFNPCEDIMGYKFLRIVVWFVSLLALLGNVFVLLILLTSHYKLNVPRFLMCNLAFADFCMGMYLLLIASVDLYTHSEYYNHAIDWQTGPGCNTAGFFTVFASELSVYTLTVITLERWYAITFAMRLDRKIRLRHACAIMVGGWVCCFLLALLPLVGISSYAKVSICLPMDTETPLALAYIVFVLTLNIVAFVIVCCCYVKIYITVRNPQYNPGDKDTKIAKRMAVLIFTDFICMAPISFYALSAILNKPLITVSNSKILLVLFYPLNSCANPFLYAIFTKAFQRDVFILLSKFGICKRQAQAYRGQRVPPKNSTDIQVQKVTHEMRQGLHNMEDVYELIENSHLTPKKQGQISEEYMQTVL
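Freshly harvested TSHR cells receive pin-tooled compound, then EC80 TSH at 4nM final. After 2 hours at 37 deg C, antibody in lysis buffer and cAMP-d2 are added; 30 minutes at ambient temperature precede the HTRF read.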
Starred values were filed as active, the others as inactive; i = inactive; ? = inconclusive; . = no result shown; [ ] = dose if it differs, or a comment. Most compounds without a hit are left out; they make up all but 1.3% or so of the library.

SMILES | RXFP1 antag | Akt phos inh | RXFP1 ag | gsp antagonist | gsp ag | TSHR antagonist
C[C@H](CO)N1C[C@H](C)[C@H](CN(C)C(=O)c2ccccn2)Oc2ncc(Br)cc2C1=O | 5 | i | . | . | -30% | .
COc1ccc(-n2c(=S)[nH]c3cc(C(=O)NCc4ccccc4OC)ccc3c2=O)c(OC)c1 | -15 | i | -1% | -35% | 3%[15.4 µM] | -9
COc1ccccc1-c1nnc(SC(C(=O)c2c[nH]c3ccccc23)c2ccccc2)n1C (stereo unspecified) | 2 | i | 0% | 35µM* | 5% | 0
CCn1nc(NC(=O)c2ccccn2)c2cc3cc(C)ccc3nc21 | -11 | i | 0% | 35µM* | ? | -21
COC(=O)c1cccc(NC(=O)NC(=O)c2ccccc2Cl)c1 | -6 | i | 1% | 4% | 22% | 4
COc1ccc(-c2oc3ncn4nc(COc5ccccc5)nc4c3c2-c2ccc(OC)cc2)cc1 | 4 | i | 4% | 5% | -3% | 2
NC(=O)c1nsc(C(=O)N(c2ccc(Cl)cc2)C(C(=O)NCC2CCCO2)c2cccs2)c1N (stereo unspecified) | -62* | i | 2% | ? | -16% | 17
Cc1csc(=O)n1CCC(=O)OCC(=O)Nc1ccc(Cl)cn1 | 1 | i | 1% | 4% | ? | 4
Cc1nn(CCc2nn[nH]n2)c2nc(-c3ccc(Br)cc3)cc(C(F)(F)F)c12 | 3 | i | 14µM* | -2% | 65%[15.4 µM] | -20
NC(=O)c1ccsc1NC(=O)COC(=O)Cc1cccc2ccccc12 | -10 | i | 0% | 35µM* | 32% | ?
Cc1ccc(N2CC(NS(=O)(=O)c3cc(F)ccc3F)CC2=O)cc1C (stereo unspecified) | -7 | i | 1% | 3% | -2% | 11
O=C(Nc1nc(-c2cc(F)ccc2F)cs1)C1=NN(c2ccccc2)C(=O)CC1 | 7 | i | 0% | ? | -39% | -10
Cc1ccc(Sc2c(O)c3ccccc3n(C)c2=O)cc1 | 3 | i | ? | 23% | 13µM* | 9
COc1ccc(N(Cc2cccs2)C(=O)c2ccc(OCC(C)C)cc2)cc1 | ? | . | -4% | . | . | .
COc1ccc(NC(=O)c2cc(-c3ccc(C)cc3)on2)cc1OC | 1 | i | 1% | -13% | 9%[15.4 µM] | 13
COc1ccccc1NC(=O)c1sc2nc3n(c(=O)c2c1C)CCC3 | 16 | i | 8.9µM* | -2% | ? | -9
CC1(C)Cc2ccccc2-c2nnc(SCC(=O)N3CCN(c4ccccc4)CC3)n21 | 0 | . | 5% | 35µM* | 19% | -24
CC1CC(C)CN(C(=O)CSc2nnc3ccccn23)C1 (stereo unspecified) | -2 | i | . | 8% | 10% | .
CCn1cc([N+](=O)[O-])c(C(=O)N2N=C(c3cccc4ccccc34)CC2c2ccccc2O)n1 (stereo unspecified) | -2 | i | 1% | 28µM* | 14% | -10
CCOC(=O)c1cnc2ccc(OCC)cc2c1NCc1ccccc1 | . | i | 8% | 14µM* | 24% | -12
COc1ccc(C(=O)Nc2nc3ccccc3s2)cc1 | -66* | i | 2% | ? | 7% | -5
COc1ccc(C)cc1NC(=O)Cn1c(=O)ccc2cc(S(=O)(=O)N3CCCC3)ccc21 | . | . | -1% | . | . | .
Cn1c(SCC(=O)Nc2ccc(NC(=O)c3ccccc3F)cc2)nnc1-c1ccncc1 | 3 | i | 23% | 50µM* | 6%[15.4 µM] | -4
CC1CC2(CCCC2)N(C(=O)N(C)C)c2ccc(F)cc21 (stereo unspecified) | -5 | i | 1% | 0% | 2% | -2
OC1(c2ccc(F)cc2)CSC(=Nc2cccnc2)N1Cc1ccco1 (stereo unspecified) | -62* | i | 0% | . | 0%[15.4 µM] | -20
SMILES | RXFP1 antag | Akt phos inh | RXFP1 ag | gsp antagonist | gsp ag | TSHR antagonist
Cc1cccc(OCC(=O)N(Cc2ccc(C(C)(C)C)cc2)Cc2ccco2)c1 | -75* | . | -2% | . | . | .
CCn1c(=O)c2sccc2n2c(CCC(=O)Nc3ccc(C(C)C)cc3)nnc12 | . | . | 10% | . | . | .
CCOC(=O)C1(CC2CC2)CCN(Cc2cnc(-c3ccc(OC)cc3)nc2)CC1 | 4 | i | 0% | -15% | -9% | -14
O=C1c2ccccc2S(=O)(=O)c2cc(C(=O)N3CCC(C(=O)N4CCCCC4)CC3)ccc21 | . | i | . | 3% | 19% | .
O=c1c2ccccc2[nH]c(=S)n1CCc1ccccc1 | -11 | i | -1% | 11% | -15% | -6
CCn1cc(-c2cc(C(F)(F)F)n3nc(C(=O)O)cc3n2)c(C)n1 | -2 | -112%* | 3% | -6% | 0% | -6
COc1cccc(-c2nnc(SC(C(=O)c3c[nH]c4ccccc34)c3ccccc3)n2C)c1 (stereo unspecified) | -77* | i | 0% | ? | -4%[15.4 µM] | -14
CC(=NC1CCCC1)c1c(C)[nH]n(-c2nc3ccccc3s2)c1=O | 7 | -116%* | 2% | -11% | 2% | -5
CCO[C@@H]1OC(C(=O)NCc2ccccc2)=C[C@H](C2CC2)[C@H]1CCCO | . | i | 1% | -8% | ? | -1
COc1ccc(CCNC(=O)C2CCC(=O)N(C3CCCCCC3)C2)cc1 (stereo unspecified) | 1 | i | -2% | 50µM* | ? | 0
N#CC(C#N)=C1C=C2C=C(N3CCCCC3)CCC2CC1 (stereo unspecified) | -11 | i | 1% | 40µM* | 37% | -18
CCN(CC)CC(O)Cn1c(C)c(-c2ccccc2)c2cc([N+](=O)[O-])ccc21 (stereo unspecified) | -89* | i | 2% | 15% | 18% | -2
Clc1ncc(CSc2ccccc2)s1 | -3 | i | 0% | 2% | 22%[15.4 µM] | -13
O=C(NCc1nnc2c(C(F)(F)F)cc(Cl)cn12)c1cccnc1 | 4 | . | 16µM* | 2% | ? | 5
C=CCC(=O)N1CCC(n2nccc2NC(=O)CCOc2ccccc2)CC1 | -2 | i | -2% | -1% | ? | 1
O=C(CCCn1c(=S)[nH]c2ccsc2c1=O)NCCc1ccccc1 | -94* | . | 7% | -3% | ? | -8
COc1ccc(OC)c(C2C=C(C34CC5CC(CC(C5)C3)C4)NC(=S)N2)c1 (stereo unspecified) | -2 | i | 5% | -10% | 5% | -17
CCCCC(O)/C=C(C)/C=C/C=C/C(=O)N1CCCC1=O (stereo unspecified) | -10 | . | . | . | . | .
CCCCn1c(CCC)nc([N+](=O)[O-])c1Sc1ccc(Cl)cn1 | 4 | -114%* | -3% | -25% | 21% | -4
CNC(=O)c1c[nH]n2c(=O)c(Cc3ccccc3F)c(C)nc12 | . | i | 1% | 11µM* | 15% | -4
CCOC(=O)/C(C#N)=C/Nc1ccccc1OC | 5 | -98%* | 2% | 12% | -47% | -1
C=CCN=c1scc(-c2ccco2)n1/N=C/c1ccc(O)c(O)c1O | ? | i | 4% | -29% | 16%[15.4 µM] | -15
Cc1cc(C)n(-c2nc(NCCN(C)C)c3c4c(sc3n2)COC(C)(C)C4)n1 | -72* | i | -4% | 16% | 2% | -1
